The experiment has as its target Nonstructural protein 3 (Zika virus) (UniProt A0A024AXB9).

In all, about 2,700 compounds went through this assay and about 160 (5.9%) showed an effect of 50% or more. The list comes from a sample in which strong results are over-represented; it also holds similar structures and randomly drawn compounds.

Sequence of Nonstructural protein 3 (Zika virus) (A0A024AXB9 as listed by the source): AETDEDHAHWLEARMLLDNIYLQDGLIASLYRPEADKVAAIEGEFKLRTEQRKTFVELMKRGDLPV

`NCc1cccc(NC(=O)[C@@H](NC(=O)OCc2ccccc2)c2ccc(F)c(F)c2)c1`: the inhibition is, setting by setting: (PRVABC59, Concentration 49.5 uM, Number of replicates 2.0, Standard deviation 0.33969955290034887 %) -2.45%; (PRVABC59, Concentration 99.01 uM, Number of replicates 2.0, Standard deviation 0.8168349211729018 %) 6.3%; (PRVABC59, Concentration 198.0 uM, Number of replicates 2.0, Standard deviation 1.2939689407463024 %) 43.9%.
With `NCc1cccc(NC(=O)c2ccc(OCc3ccccc3)cc2)c1`, the inhibition (PRVABC59, Concentration 49.5 uM, Number of replicates 2.0, Standard deviation 1.3665778981704908 %) turned out to be 1.2%; the inhibition (PRVABC59, Concentration 99.01 uM, Number of replicates 2.0, Standard deviation 3.6407499729049095 %) worked out at 22.5%; the inhibition (PRVABC59, Concentration 198.0 uM, Number of replicates 2.0, Standard deviation 29.263434924261905 %) is 26.6%.
In the case of `NCc1cccc(NC(=O)[C@@H](NC(=O)OCc2ccccc2)c2ccc(Br)cc2)c1`, the inhibition reads like this: (PRVABC59, Concentration 49.5 uM, Number of replicates 2.0, Standard deviation 0.867338983981324 %) 10%; (PRVABC59, Concentration 99.01 uM, Number of replicates 2.0, Standard deviation 0.4728161592371566 %) 98.2%; (PRVABC59, Concentration 198.0 uM, Number of replicates 2.0, Standard deviation 0.18671930544775084 %) 97.9%.
Consider `NCc1cccc(NC(=O)[C@@H](NC(=O)OCc2ccccc2)c2ccc(F)cc2)c1`, for which the inhibition (PRVABC59, Concentration 49.5 uM, Number of replicates 2.0, Standard deviation 0.5315909510099626 %) came out at 1.43%; the inhibition (PRVABC59, Concentration 99.01 uM, Number of replicates 2.0, Standard deviation 0.7442277023062145 %) was 8.36%; the inhibition (PRVABC59, Concentration 198.0 uM, Number of replicates 2.0, Standard deviation 0.5134389777058966 %) turned out to be 25.7%.
In the case of `c1ccc2c([C@H]3CCN(CCC4CCOCC4)C3)c[nH]c2c1`, the inhibition runs as follows: (PRVABC59, Concentration 49.5 uM, Number of replicates 2.0, Standard deviation 1.2406953242285323 %) 12.1%; (PRVABC59, Concentration 99.01 uM, Number of replicates 2.0, Standard deviation 0.23839741086829247 %) 18.5%; (PRVABC59, Concentration 198.0 uM, Number of replicates 2.0, Standard deviation 0.8459297336369422 %) 27.9%.
`O=S(=O)(Nc1ccc(Oc2ccccc2Cl)cc1)c1c[nH]c2ccc(Cl)cc12`: the inhibition (PRVABC59, Concentration 49.5 uM, Number of replicates 2.0, Standard deviation 1.8433959322838933 %) amounted to 11%; the inhibition (PRVABC59, Concentration 99.01 uM, Number of replicates 2.0, Standard deviation 3.1252865977713378 %) was determined as 14.3%; the inhibition (PRVABC59, Concentration 198.0 uM, Number of replicates 2.0, Standard deviation 3.9544884158217 %) amounted to 39%.
Regarding `O=C1NCc2ccccc2C12CCN(Cc1cc3ccc(F)cc3[nH]1)CC2`, the inhibition (PRVABC59, Concentration 49.5 uM, Number of replicates 2.0, Standard deviation 3.3747851513626115 %) stood at 6.9%; the inhibition (PRVABC59, Concentration 99.01 uM, Number of replicates 2.0, Standard deviation 2.4802388593809592 %) stood at 13.2%; the inhibition (PRVABC59, Concentration 198.0 uM, Number of replicates 2.0, Standard deviation 2.1357042200194405 %) worked out at 18.5%.
Turning to `CCCCCC(=O)N[C@H](C(=O)NCc1ccc(N)nc1)c1ccc(OCc2ccccc2)cc1`, the inhibition is -2.18% (PRVABC59, Concentration 49.5 uM, Number of replicates 2.0, Standard deviation 0.04494641077638166 %); 1.76% (PRVABC59, Concentration 99.01 uM, Number of replicates 2.0, Standard deviation 0.3023657059020049 %); -1.18% (PRVABC59, Concentration 198.0 uM, Number of replicates 2.0, Standard deviation 0.018387068425059654 %).
`CCCCCC(=O)N[C@H](C(=O)N1CCC(CN)CC1)c1ccc(OCc2ccccc2)cc1`: the inhibition by setting is: (PRVABC59, Concentration 49.5 uM, Number of replicates 2.0, Standard deviation 1.1847944417619873 %) 5.06%; (PRVABC59, Concentration 99.01 uM, Number of replicates 2.0, Standard deviation 0.3935504126553241 %) 10.8%; (PRVABC59, Concentration 198.0 uM, Number of replicates 2.0, Standard deviation 0.8347422741682105 %) 26.5%.
As for `NC1(c2cccc(NC(=O)[C@@H](NC(=O)OCc3ccccc3)c3ccc(OCc4ccccc4)cc3)c2)CCC1`, the inhibition runs as follows: (PRVABC59, Concentration 49.5 uM, Number of replicates 2.0, Standard deviation 2.468656231060589 %) 14.2%; (PRVABC59, Concentration 99.01 uM, Number of replicates 2.0, Standard deviation 1.4495575723595426 %) 30.7%; (PRVABC59, Concentration 198.0 uM, Number of replicates 2.0, Standard deviation 0.13484294125181392 %) 82.7%.
In the case of `NCc1ccc(NC(=O)[C@@H](NC(=O)OCc2ccccc2)c2ccc(OCc3ccccc3)cc2)cc1`, the inhibition turned out to be 7.22% (PRVABC59, Concentration 49.5 uM, Number of replicates 2.0, Standard deviation 1.551749181482573 %); 11.8% (PRVABC59, Concentration 99.01 uM, Number of replicates 2.0, Standard deviation 2.287213711046402 %); 23% (PRVABC59, Concentration 198.0 uM, Number of replicates 2.0, Standard deviation 0.9961100816492645 %).
Consider `CCCCCC(=O)N[C@H](C(=O)NCc1cccc(CN)c1)c1ccc(OCc2ccccc2)cc1`, for which the inhibition was -3.7% (PRVABC59, Concentration 49.5 uM, Number of replicates 2.0, Standard deviation 0.8118332703664171 %); 89.7% (PRVABC59, Concentration 99.01 uM, Number of replicates 2.0, Standard deviation 11.543494465765306 %); 99% (PRVABC59, Concentration 198.0 uM, Number of replicates 2.0, Standard deviation 0.4445743989869767 %).
As to `NCc1cccc(NC(=O)[C@@H](NC(=O)OCc2ccccc2)c2ccc(OCc3ccccc3)cc2)c1`, the inhibition by setting is: (PRVABC59, Concentration 49.5 uM, Number of replicates 2.0, Standard deviation 0.012122107981309298 %) 99.6%; (PRVABC59, Concentration 99.01 uM, Number of replicates 2.0, Standard deviation 0.01616281064174573 %) 99.1%; (PRVABC59, Concentration 198.0 uM, Number of replicates 2.0, Standard deviation 0.06465124256698292 %) 97.8%.
With `O=C(Nc1cccc(N2CCNCC2)c1)c1cccc2ncccc12`, the inhibition reads like this: (PRVABC59, Concentration 49.5 uM, Number of replicates 2.0, Standard deviation 0.4660025311194914 %) 12.8%; (PRVABC59, Concentration 99.01 uM, Number of replicates 2.0, Standard deviation 1.8240670503820091 %) 21.1%; (PRVABC59, Concentration 198.0 uM, Number of replicates 2.0, Standard deviation 0.426059457023535 %) 34.4%.
Consider `CCn1ccnc(N2CC[C@@H](Cc3ccncc3)C2)c1=O`, for which the inhibition (PRVABC59, Concentration 50.0 uM, Number of replicates 2.0, Standard deviation 17.324672814645545 %) was 18.6%; the inhibition (PRVABC59, Concentration 100.0 uM, Number of replicates 2.0, Standard deviation 1.6917913579666908 %) worked out at 12.9%; the inhibition (PRVABC59, Concentration 200.0 uM, Number of replicates 2.0, Standard deviation 5.92774721773736 %) is 23.1%.
As for `CC(C)c1cc(CN2CCC3(CC2)C(=O)NCc2ccccc23)n[nH]1`, the inhibition (PRVABC59, Concentration 49.5 uM, Number of replicates 2.0, Standard deviation 2.3847652893231714 %) came out at 1.4%; the inhibition (PRVABC59, Concentration 99.01 uM, Number of replicates 2.0, Standard deviation 4.553677158798315 %) was 2.83%; the inhibition (PRVABC59, Concentration 198.0 uM, Number of replicates 2.0, Standard deviation 2.2809894644583135 %) was found to be 6.37%.
On to `O=S(=O)(c1c[nH]c2ccccc12)N1CCC(c2cnc3ccc[nH]c2-3)CC1`, for which the inhibition (PRVABC59, Concentration 49.5 uM, Number of replicates 2.0, Standard deviation 0.9724228784365659 %) turned out to be 34%; the inhibition (PRVABC59, Concentration 99.01 uM, Number of replicates 2.0, Standard deviation 0.1115050511195736 %) amounted to 36.4%; the inhibition (PRVABC59, Concentration 198.0 uM, Number of replicates 2.0, Standard deviation 2.3986425606638684 %) was 29%.
As to `CCn1ccnc(N2CC[C@H](c3ccc(OC)nc3)C2)c1=O`, the inhibition is, setting by setting: (PRVABC59, Concentration 50.0 uM, Number of replicates 2.0, Standard deviation 2.450630192539874 %) 10.5%; (PRVABC59, Concentration 100.0 uM, Number of replicates 2.0, Standard deviation 0.40502109894604904 %) 17.9%; (PRVABC59, Concentration 200.0 uM, Number of replicates 2.0, Standard deviation 0.08715563662307181 %) 30.5%.
Take `CCCN(C)C(=O)c1cc(Cl)ccc1NS(=O)(=O)c1ccc(Oc2ccccc2Cl)cc1`: the inhibition reads like this: (PRVABC59, Concentration 49.5 uM, Number of replicates 2.0, Standard deviation 1.6827651888895978 %) 30.1%; (PRVABC59, Concentration 99.01 uM, Number of replicates 2.0, Standard deviation 1.553741884480168 %) 42.7%; (PRVABC59, Concentration 198.0 uM, Number of replicates 2.0, Standard deviation 1.4828704414225533 %) 51.4%.
Consider `CN(CCS(N)(=O)=O)C(=O)c1cc(Cl)ccc1NS(=O)(=O)c1ccc(Oc2ccccc2Cl)cc1`, for which the inhibition runs as follows: (PRVABC59, Concentration 49.5 uM, Number of replicates 2.0, Standard deviation 4.192376018410405 %) 8.99%; (PRVABC59, Concentration 99.01 uM, Number of replicates 2.0, Standard deviation 3.3291863073712813 %) 17.3%; (PRVABC59, Concentration 198.0 uM, Number of replicates 2.0, Standard deviation 0.7795966632269805 %) 72.5%.
For `CCCCCNC(=O)c1cc(Cl)ccc1NS(=O)(=O)c1ccc(Oc2ccccc2Cl)cc1`, the inhibition is 30.5% (PRVABC59, Concentration 49.5 uM, Number of replicates 2.0, Standard deviation 0.82866638448688 %) and 14.2% (PRVABC59, Concentration 99.01 uM, Number of replicates 2.0, Standard deviation 0.1903473061675686 %).

A word on the inhibition: it is the relative decrease from the control value, in per cent.

These data come from ChEMBL document CHEMBL5606458, “ASAP - ZIKV NS2B-NS3 protease fluorescence single point” (2024).
